Conditions in all cases: concentration: 10 µM; 24 h
Test [1] deals with HCC1569. The test can be described thus: cell number relative to DMSO (% of DMSO); higher = more cells (less growth inhibition / toxicity). An outline of the steps:
(§1)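 In 384-well plates holding 800 HCC1569 or TDF cells per well in RPMI with 10% FBS, compounds were tested at 10 µM for 24 h at 37 °C in triplicate. Fixation used 3.7% formaldehyde. Staining used a rabbit anti-H1.0 antibody with an AlexaFluor 647 secondary, plus DAPI. Each value, H1.0 nuclear intensity or cell number, is a median of replicates shown as percent of the plate control, and HCC1569 values were smoothed for positional effects.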

Test [2] deals with TDF. The description is as above. The method, boiled down:
as §1

Test [3] deals with TDF. The test can be described thus: H1.0 immunofluorescence intensity relative to DMSO (% of DMSO); higher = stronger H1.0 induction, active = 120 or more. An outline of the steps:
as §1

Test [4] deals with HCC1569. The test can be described thus: H1.0 immunofluorescence intensity relative to DMSO (% of DMSO); higher = stronger H1.0 induction, active = 140 or more. An outline of the steps: as §1

± gives the standard deviation of the averaged measurements.
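Wherever H1.0 immunofluorescence intensity relative to DMSO is given: TDF is a line of transformed human dermal fibroblasts of mesenchymal origin.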
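Wherever cell number relative to DMSO is given: TDF denotes transformed human dermal fibroblasts of mesenchymal origin.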

Take `O=c1[nH]cc(F)c(=O)[nH]1` [5-Fluorouracil]: the cell number in the test with HCC1569 [1] was 81.345 ± 0.068; in the test on TDF [2], 92.4 ± 4.8. Further, the H1.0 immunofluorescence intensity was 97.7 (inactive) with TDF [3] and 94.5 (inactive) with HCC1569 [4].

For `Cl.Cl.Fc1ccc(C(c2ccc(F)cc2)N2CCN(CC=Cc3ccccc3)CC2)cc1` [Flunarizine dihydrochloride], the cell number amounted to 101 with HCC1569 [1] and 110 with TDF [2]. In addition, the H1.0 immunofluorescence intensity is 89.1 (inactive) with TDF [3] and 97.3 (inactive) in the test with HCC1569 [4].

For the compound `Nc1nc(=O)n(C2CSC(CO)O2)cc1F` (stereo not given) [Emtricitabine], the cell number in the test on HCC1569 [1] was 105; in the test with TDF [2], 99.4. The H1.0 immunofluorescence intensity was 96.1 (inactive) with TDF [3] and 105 (inactive) in the test with HCC1569 [4].

With `Cc1cc(Nc2nc(-c3ccccc3)nc3ccccc23)n[nH]1` [GSK-3 Inhibitor XIII], the results for the cell number in the test on HCC1569 [1] and with TDF [2] were 57 and 46.1, respectively. Besides, the results for the H1.0 immunofluorescence intensity with TDF [3] and with HCC1569 [4] were 112 (inactive) and 182 (active), respectively.

Take `NCCCS(=O)(=O)[O-].[Na+]` [3-Amino-1-propanesulfonic acid sodium]: the cell number in the test on HCC1569 [1] was determined as 94.4; in the test with TDF [2] it was 99.3. Moreover, the H1.0 immunofluorescence intensity in the test with TDF [3] was 93.2 (inactive); in the test on HCC1569 [4], 91.9 (inactive).

For `O=C1Nc2ccc(Br)cc2C1=Cc1cc2c([nH]1)CCCC2` [VEGF Receptor 2 Kinase Inhibitor II], the cell number with HCC1569 [1] is 94; with TDF [2], 114. In addition, the H1.0 immunofluorescence intensity is 76.2 (inactive) in the test on TDF [3] and 190 (active) in the test on HCC1569 [4].

With `C#CCN[C@H]1CCc2ccccc21` [N-[(1S)-2,3-dihydro-1H-inden-1-yl]-N-(2-propynyl)amine], the cell number came out at 102 in the test with HCC1569 [1] and 104 in the test on TDF [2]. Further, the values for the H1.0 immunofluorescence intensity with TDF [3] and with HCC1569 [4] were 92.2 (inactive) and 98.1 (inactive), respectively.

As to `O=C(C=Cc1ccc(O)cc1)CC(=O)C=Cc1ccc(O)cc1` [Bis demethoxycurcumin], the cell number in the test with HCC1569 [1] was 83.7; in the test with TDF [2] it was 95.1. Besides, the H1.0 immunofluorescence intensity in the test with TDF [3] was 96 (inactive); with HCC1569 [4], 94.4 (inactive).

`Cl.O=C(NCCCCN1CCN(c2cccc(Cl)c2Cl)CC1)c1ccc2c(c1)Cc1ccccc1-2`: the cell number in the test with HCC1569 [1] amounted to 93.5; with TDF [2], 98.2. Also, the figures for the H1.0 immunofluorescence intensity in the test with TDF [3] and in the test on HCC1569 [4] were 96.4 (inactive) and 116 (inactive), respectively.

On to `COc1cc(O)c2c(c1)oc(=O)c1c3cc(O)c(O)cc3oc21` [Wedelolactone], for which the cell number in the test with HCC1569 [1] was 91.7; in the test on TDF [2], 74.8. For the same compound, the values for the H1.0 immunofluorescence intensity in the test with TDF [3] and with HCC1569 [4] were 101 (inactive) and 91.6 (inactive), respectively.

In the case of `Cl.Cl.NCCSSCCN` [Cystamine dihydrochloride], the cell number turned out to be 97.5 with HCC1569 [1] and 107 with TDF [2]. In addition, the H1.0 immunofluorescence intensity in the test on TDF [3] is 93.4 (inactive); in the test with HCC1569 [4], 101 (inactive).

For `c1coc(CNc2ncnc3nc[nH]c23)c1` [Kinetin], the cell number in the test on HCC1569 [1] was determined as 103; in the test on TDF [2], 112. Also, the H1.0 immunofluorescence intensity in the test on TDF [3] was 95.4 (inactive); in the test with HCC1569 [4] it was 92.8 (inactive).

`CS(=O)(=O)O.Cc1c(O)cccc1C(=O)NC(CSc1ccccc1)C(O)CN1CC2CCCCC2CC1C(=O)NC(C)(C)C` (stereo not given) [Nelfinavir mesylate]: the cell number with HCC1569 [1] is 102; with TDF [2] it was 112. Also, the H1.0 immunofluorescence intensity was 90.6 (inactive) in the test with TDF [3] and 116 (inactive) in the test with HCC1569 [4].

For `Cc1ccc2c(c1)C(N1CCN(C)CC1)=Nc1cccnc1N2`, the cell number in the test on HCC1569 [1] amounted to 103; with TDF [2], 102. For the same compound, the values for the H1.0 immunofluorescence intensity with TDF [3] and in the test with HCC1569 [4] were 89.8 (inactive) and 99 (inactive), respectively.

As for `COCCCCCCCCCCCC(=O)O` [12-Methoxydodecanoic acid], the cell number in the test on HCC1569 [1] is 101 ± 1.2; in the test with TDF [2], 95.9 ± 11. The H1.0 immunofluorescence intensity in the test on TDF [3] is 95.5 (inactive); with HCC1569 [4], 98.5 (inactive).

Take `CC(NC(=O)CCc1nc(=O)c2ccccc2[nH]1)c1ccccc1` (stereo not given): the values for the cell number in the test on HCC1569 [1] and in the test on TDF [2] were 103 and 111, respectively. Also, the results for the H1.0 immunofluorescence intensity in the test with TDF [3] and in the test on HCC1569 [4] were 93.7 (inactive) and 105 (inactive), respectively.

Consider `N#CC(=Cc1ccc(O)cc1)C(N)=C(C#N)C#N`, for which the cell number with HCC1569 [1] was 99; in the test with TDF [2] it was 96.7. Besides, the values for the H1.0 immunofluorescence intensity in the test on TDF [3] and in the test on HCC1569 [4] were 95.4 (inactive) and 110 (inactive), respectively.

Consider `COc1cc2oc(=O)ccc2cc1O` [Isoscopoletine], for which the cell number is 105 in the test on HCC1569 [1] and 92.4 with TDF [2]. The H1.0 immunofluorescence intensity in the test on TDF [3] is 102 (inactive); with HCC1569 [4] it was 89.1 (inactive).

For the compound `CCCCCC#CCC#CCC#CCC#CCCCC(=O)O`, the cell number was determined as 104 with HCC1569 [1] and 96.2 in the test on TDF [2]. Besides, the H1.0 immunofluorescence intensity in the test with TDF [3] was 98.2 (inactive); in the test on HCC1569 [4], 101 (inactive).

As for `C1COC(NC(C2CC2)C2CC2)=N1.O=P(O)(O)O` [Rilmenidine phosphate], the figures for the cell number in the test on HCC1569 [1] and in the test on TDF [2] were 101 and 110, respectively. Further, the H1.0 immunofluorescence intensity with TDF [3] is 88.5 (inactive); with HCC1569 [4], 103 (inactive).

In the case of `O=c1[nH]c2cc([N+](=O)[O-])c([N+](=O)[O-])cc2[nH]c1=O`, the values for the cell number in the test with HCC1569 [1] and in the test with TDF [2] were 105 and 111, respectively. For the same compound, the H1.0 immunofluorescence intensity was 91.9 (inactive) with TDF [3] and 91.4 (inactive) in the test with HCC1569 [4].

As for `CCCCCC(O)C=CC1C(O)CC2CC(=CCCCC(=O)O)CC21` (stereo not given) [Carbacyclin], the figures for the cell number with HCC1569 [1] and with TDF [2] were 103 and 99.1, respectively. Besides, the H1.0 immunofluorescence intensity with TDF [3] is 94.8 (inactive); with HCC1569 [4], 100 (inactive).

In the case of `CCCCCCCCCCCCCC=CC(O)C(CO)N(C)C` (stereo not given) [N,N-Dimethylsphingosine], the figures for the cell number in the test on HCC1569 [1] and in the test on TDF [2] were 110 and 90.2, respectively. Moreover, the H1.0 immunofluorescence intensity in the test on TDF [3] and with HCC1569 [4] was 101 (inactive) throughout.

With `CC1(NCC(O)COc2cccc3[nH]ccc23)CCC(C(C)(C)NC(=O)CBr)CC1` (stereo not given) [Pindobind-5HT1A], the results for the cell number in the test with HCC1569 [1] and in the test on TDF [2] were 61.4 and 10.4, respectively. The H1.0 immunofluorescence intensity is 135 (active) with TDF [3] and 178 (active) in the test on HCC1569 [4].

As to `O=C(O)C1CCCNC1C(=O)O` (mixture of isomers), the cell number worked out at 108 in the test with HCC1569 [1] and 110 in the test with TDF [2]. The H1.0 immunofluorescence intensity with TDF [3] was 96.4 (inactive); in the test on HCC1569 [4] it was 96.7 (inactive).

The values are drawn from the supplement of paper PMC7156485.
